Several values for one entry are separate records, joined by “and”; a condition that tells them apart may be missing. Equal values may be shown once. Compounds without any hit were thinned out: in the full panel of roughly 79,000, 15% have a hit. The source holds several records for some structures; these can differ, active in one and inactive in another. Activity calls are given as the source filed them. Cut-off read from the data, not from the text of the source: active = growth inhibition above about 70%; inactive = the rest.
How the values were obtained:
[1] = NCI Yeast Anticancer Drug Screen. Data for the rad52 strain (AID 147);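 note: 0% = growth of vehicle-treated control cultures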; conditions: S. cerevisiae rad52 mutant growth inhibition, stronger effect = higher value
Procedure, shortened: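 Growth of repair-deficient yeast cells was compared between compound-treated and vehicle-treated cultures to give percent inhibition.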

[2] = NCI Yeast Anticancer Drug Screen. Data for the wt1 strain (AID 149);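 note: 0% = growth of vehicle-treated wt1 cultures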; conditions: S. cerevisiae wt1 strain (SPY 50644) growth inhibition, stronger effect = higher value
Procedure, shortened: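 Growth inhibition read against vehicle controls after compound exposure of the wt1 yeast strain.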

[3] = NCI Yeast Anticancer Drug Screen. Data for the rad50EPP+ strain (AID 151);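 note: 0% = growth of vehicle-treated control cultures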; conditions: S. cerevisiae rad50 mutant strain, stronger effect = higher value
Procedure, shortened: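 Measured: growth inhibition of rad50EPP+ yeast. Reference: vehicle-treated controls. Screen uses strains with defined genetic alterations in DNA damage repair or cell cycle control.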

[4] = NCI Yeast Anticancer Drug Screen. Data for the rad50 strain (AID 155);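 note: 0% = growth of vehicle-only cultures of the same strain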; conditions: S. cerevisiae rad50 strain growth inhibition, stronger effect = higher value
Procedure, shortened: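 Readout: growth inhibition relative to vehicle-treated cultures. Compound exposure was carried out in a genetically defined yeast strain deficient in DNA damage repair.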

[5] = NCI Yeast Anticancer Drug Screen. Data for the mec2-1 strain (AID 157); conditions: S. cerevisiae mec2-1 strain, stronger effect = higher value
Procedure, shortened: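 Compounds were applied to mec2-1 yeast cells. Their growth was then compared with that of vehicle-treated cultures to give growth inhibition.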

[6] = NCI Yeast Anticancer Drug Screen. Data for the rad14 strain (AID 159);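 note: 0% = growth of vehicle-treated control cultures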; conditions: S. cerevisiae rad14 strain growth inhibition, stronger effect = higher value
Procedure, shortened: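 Growth inhibition vs vehicle controls; genetically altered yeast strain (DNA damage repair defect) treated with test compounds.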

[7] = NCI Yeast Anticancer Drug Screen. Data for the sgs1 mgt1 strain (AID 161);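 note: 0% = growth of cultures given vehicle only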; conditions: S. cerevisiae sgs1 mgt1 strain, stronger effect = higher value
Procedure, shortened: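 Percent growth inhibition was derived by comparing compound-exposed mutant yeast with vehicle-exposed cultures. The strain carries alterations in DNA damage repair.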

[8] = NCI Yeast Anticancer Drug Screen. Data for the CLN2oe strain (AID 163);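 note: 0% = growth of vehicle-only control cultures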; conditions: S. cerevisiae CLN2oe strain, stronger effect = higher value
Procedure, shortened: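 Cells of an engineered yeast line with disturbed cell-cycle regulation are treated with compound. Inhibition of growth is then calculated relative to the vehicle-treated reference.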

[9] = NCI Yeast Anticancer Drug Screen. Data for the cln2 rad14 strain (AID 165);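 note: 0% = growth equal to vehicle treated cultures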; conditions: S. cerevisiae cln2 rad14 strain, stronger effect = higher value
Procedure, shortened: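 Strain: cln2 rad14 yeast, altered in cell cycle control and DNA damage repair. Read-out: growth inhibition vs vehicle.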

[10] = NCI Yeast Anticancer Drug Screen. Data for the bub3 strain (AID 167); conditions: S. cerevisiae bub3 mutant strain, stronger effect = higher value
Procedure, shortened: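 Readout: yeast growth inhibition, expressed relative to vehicle-only wells. The test organism is a mutant strain from a panel with lesions in DNA repair or checkpoint genes.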

[11] = NCI Yeast Anticancer Drug Screen. Data for the wt2 strain (AID 169);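 note: 0% = growth of vehicle-treated yeast cultures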; conditions: S. cerevisiae wt2 strain growth inhibition, stronger effect = higher value
Procedure, shortened: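 Growth of compound-treated yeast is measured and expressed as inhibition relative to vehicle-only controls.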

[12] = NCI Yeast Anticancer Drug Screen. Data for the mlh1 strain (AID 171);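 note: 0% = growth of vehicle-treated control cultures of the same strain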; conditions: S. cerevisiae mlh1 strain growth inhibition, stronger effect = higher value
Procedure, shortened: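 Test agents were incubated with yeast bearing a defined DNA damage repair or cell cycle control alteration; values are growth inhibition normalised to vehicle-treated cultures.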

[13] = NCI Yeast Anticancer Drug Screen. Data for the sgs1 strain (AID 173);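 note: 0% = growth of vehicle-only control cultures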; conditions: S. cerevisiae sgs1 mutant, stronger effect = higher value
Procedure, shortened: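 Strain with an altered DNA repair or cell cycle pathway exposed to compound. Growth then measured. Value = inhibition versus vehicle control.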

[14] = NCI Yeast Anticancer Drug Screen. Data for the mlh1 rad18 strain (AID 175); conditions: S. cerevisiae mlh1 rad18 strain growth inhibition, stronger effect = higher value
Procedure, shortened: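 A repair-deficient yeast strain is exposed to test compound, and growth is scored relative to vehicle-treated controls.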

[15] = NCI Yeast Anticancer Drug Screen. Data for the rad18 strain (AID 177); conditions: S. cerevisiae rad18 mutant growth inhibition, stronger effect = higher value
Procedure, shortened: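 DNA-repair-defective yeast; compound treatment; growth inhibition scored against vehicle.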

[16] = at 5.0 µM (retest, dose inferred, filed as 0.5)
[17] = at 50.0 µM (retest, dose inferred, filed as 5.0)

Measured: growth inhibition

CCCCCCCCCCCCCCCCP(=O)(O)OP(=O)(O)OCC1OC(n2ccc(N)nc2=O)C(O)C1O (stereo not drawn)
88.3% (active) and 3.75% (inactive): [7]; at 50.0 µM
74% (active) and -35.4% (inactive): [14]; at 50.0 µM
80.7% (active) and -3.1% (inactive): [5]; at 50.0 µM
inactive: [1]; at 1.2 µM 3% | [1]; at 3.7 µM 3% | [1]; at 11.0 µM 4% | [1]; at 33.0 µM 3% | [1]; at 100.0 µM 5% | [2]; at 1.2 µM 3% | [2]; at 3.7 µM 4% | [2]; at 11.0 µM 6% | [2]; at 33.0 µM 3% | [2]; at 100.0 µM 3% | [3]; at 1.2 µM 0% | [3]; at 3.7 µM -5% | [3]; at 11.0 µM -6% | [3]; at 33.0 µM -2% | [3]; at 100.0 µM 18% | [4]; at 1.2 µM 2% | [4]; at 3.7 µM 1% | [4]; [16] -13% | [4]; at 11.0 µM 2% | [4]; at 33.0 µM 0% | [4]; [17] 10% | [4]; at 100.0 µM 3% | [5]; at 1.2 µM -3% | [5]; at 3.7 µM -3% | [5]; [16] -9% | [5]; at 11.0 µM -4% | [5]; at 33.0 µM -5% | [5]; [17] -13% | [5]; at 100.0 µM -3% | [6]; at 1.2 µM -2% | [6]; at 3.7 µM -1% | [6]; at 11.0 µM -1% | [6]; at 33.0 µM -1% | [6]; at 100.0 µM 1% | [7]; [16] -2% | [7]; [17] 46% | [8]; at 1.2 µM -3% | [8]; at 3.7 µM -7% | [8]; at 11.0 µM -6% | [8]; at 33.0 µM -17% | [8]; at 100.0 µM -17% | [9]; [16] 0% | [9]; [17] 6% | [9]; at 50.0 µM 59.9% and -13.4% | [10]; at 1.2 µM -1% | [10]; at 3.7 µM -2% | [10]; [16] 14% | [10]; at 11.0 µM -4% | [10]; at 33.0 µM -10% | [10]; [17] -19% | [10]; at 100.0 µM -19% | [11]; at 1.2 µM 1% | [11]; at 3.7 µM 0% | [11]; at 11.0 µM 1% | [11]; at 33.0 µM 1% | [11]; at 100.0 µM 1% | [12]; at 1.2 µM 0% | [12]; at 3.7 µM 0% | [12]; at 11.0 µM 1% | [12]; at 33.0 µM -4% | [12]; at 100.0 µM 1% | [13]; at 1.2 µM 0% | [13]; at 3.7 µM 0% | [13]; at 11.0 µM -3% | [13]; at 33.0 µM 1% | [13]; at 100.0 µM 21% | [14]; [16] -19% | [14]; [17] 26% | [15]; at 1.2 µM -1% | [15]; at 3.7 µM -2% | [15]; at 11.0 µM 3% | [15]; at 33.0 µM 0% | [15]; at 100.0 µM 11%
76% (active) and -16.8% (inactive): [10]; at 50.0 µM
73.3% (active) and 8.3% (inactive): [4]; at 50.0 µM
